# Source: PubChem BioAssay (National Center for Advancing Translational Sciences (NCATS))
# FMDV antiviral: foot and mouth disease virus antiviral activity | FMDV antiviral cell-based qHTS | hit rate 1.2% among 410,000 | AID 1159524 | Potency, µM (doses to about 57.9 µM), for inactives: top-dose activity change, negative = inhibition, usual class: inhibitors; calls by dose curve; tested in HEK293T cells; note: read-out not given here; potency is the fitted concentration of half-maximal effect; nearly all actives have a fitted effect of over 45% in size
# Giardia FBPA inh: inhibitors of Giardia lamblia fructose-1,6-bisphosphate aldolase; A8B2U2; purified Giardia FBPA; Potency, µM (highest dose often 59.6 µM), inactives show at the top dose activity, negative = inhibition, actives largely listed as inhibitors; hit rate 0.71% among 290,000; AID 2451; note: potency is the fitted concentration of half-maximal effect; nearly all actives have a fitted effect of over 55% in size
# Target sequence (A8B2U2 whole entry, looked up): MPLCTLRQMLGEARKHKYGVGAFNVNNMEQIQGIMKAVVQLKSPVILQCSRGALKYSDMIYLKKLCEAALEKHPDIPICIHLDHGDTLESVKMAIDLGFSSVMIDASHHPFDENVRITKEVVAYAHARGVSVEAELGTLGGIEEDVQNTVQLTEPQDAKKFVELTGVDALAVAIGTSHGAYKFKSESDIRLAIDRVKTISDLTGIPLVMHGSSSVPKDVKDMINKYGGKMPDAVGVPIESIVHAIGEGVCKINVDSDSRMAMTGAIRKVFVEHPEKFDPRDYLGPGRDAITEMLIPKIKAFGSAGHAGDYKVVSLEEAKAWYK
#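 Giardia FBPA (40 nM reagent) was preincubated 10 min at RT with compound (up to 57.5 uM final), then substrate plus GAPDH/TPI/NAD/arsenate coupling system with diaphorase/resazurin was added; resorufin fluorescence (525/598 nm) was read after 20 min.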
# HCMV antiviral: blocks human cytomegalovirus replication; HFF cells, HCMV-luciferase reporter, 72 h; hits give low values; activity change, negative = inhibition, % at 57.5 µM; AID 1259415; hit rate 4.5% among 410,000; in the data active = activity change below about -60%; inconclusive = no clear call, values can overlap the other calls; inactive = above about -39%
#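 Compounds were evaluated in HFFs infected with an HCMV luciferase reporter virus (MOI 1 PFU/cell). Luciferase in lysates collected 72 h post infection served as the replication measure.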
# Lassa entry inh: blocks Lassa virus binding to or entry into cells; Lassa virus pseudotype entry inhibition, cell reporter; Potency, µM (highest dose often 37.9 µM), without a hit: at the top dose activity change, negative = inhibition, usual class: inhibitors; hit rate 1.2% among 300,000; AID 540256; calls by dose curve; tested in HEK293 cells; note: potency is the fitted concentration of half-maximal effect; nearly all actives have a fitted effect of over 50% in size
# MARV entry inh: blocks Marburg virus binding to or entry into cells | Marburg virus pseudotyped entry inhibition, cell reporter | Potency, µM (top dose mostly 37.8 µM), inactives show top-dose activity change, negative = inhibition, usual class: inhibitors | hit rate 1.8% among 300,000 | AID 540276; calls by dose curve; tested in HEK293 cells; note: potency is the fitted concentration of half-maximal effect
# HCV inh: HCV inhibition; Huh7.5.1 HCVcc-Cre infection, luciferase reporter, 44 h; Potency, µM (highest dose often 41.8 µM), for the others: at the highest dose activity change, negative = inhibition, actives largely listed as inhibitors; hit rate 3.4% among 340,000; note: potency is the fitted concentration of half-maximal effect
#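 Compounds are dispensed onto cells plated 4 h earlier at 1,000 per well, with HCVcc-Cre virus (about 0.5 moi) added next. Following 44 h of culture, luminescent signal is measured for 15 sec after 15 min with substrate at room temperature.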
# * marks the source's active call; other numbers are inactive results; ? = inconclusive; / = no result shown; [ ] = another dose, or the depositor's remark. In the library only some 8.3% were active in any assay of this set; here they are far more common. Unless noted, calls come from the whole dose curve; as a rule, active = well fitted curve in the direction sought with a large enough effect; inconclusive = small, poorly fitted or top-dose-only effect, or another doubt; inactive = no such curve, though single readings can be large; an effect the other way counts as inactive or inconclusive. % is set by controls: 0 for no effect and ±100 for the full control effect.
SMILES,FMDV antiviral,Giardia FBPA inh,HCMV antiviral,Lassa entry inh,MARV entry inh,HCV inh
COc1ccc(S(=O)(=O)c2cc(NS(=O)(=O)c3ccc(Cl)cc3)c(C)c(C)c2O)cc1,7.6%,/,17.2,-6.7%[46.1 µM],-22.6%[46.1 µM],/
CCC1C/C(=C\c2cccnc2)C(=O)/C(=C/c2cccnc2)C1 (centres undefined),3.55µM*,1.6%,-98.3*,4.47µM*,5.8µM*,?
COC(=O)c1c(-c2ccc3ccccc3c2)csc1NC(=O)Cc1ccc(OC)c(OC)c1,10µM*,-8.6%,-83.2*,?,?,?
Cc1c(CC(C)(C)C(=O)O)n(Cc2ccc(Cl)cc2)c2ccc(F)cc12,-15.2%,22.3%,/,/,/,/
O=C(NCCCN1CCN(c2ccc(F)cc2)CC1)c1cc2c(Cl)nc3ccccc3c2s1,?,/,10.5,11.9%[46.1 µM],3.0%[46.1 µM],/
CC(C)(C)CC(=O)Nc1ccccc1N1CCN(c2ccccc2)CC1,-8.6%,0.7%,-8.7,?,?,5.0%
CCN1C(=NCCCCO)NC(c2cccc(C(F)(F)F)c2)C(C(=O)OC)=C1C (centres undefined),/,/,/,/,-18.6%[14.2 µM],/
COc1ccc(N2CCN(C(=O)CSc3nc4[nH]ncc4c(=O)n3-c3ccc(Br)cc3)CC2)cc1,-16.9%,11.2%,-63.4*,/,/,?
O=C(NCC(c1ccc(Cl)cc1)N1CCCCC1)c1ccc(F)cc1 (centres undefined),-2.9%,/,3.1,-25.6%[46.1 µM],2.82µM*,/
Cc1ccc(Sc2ncccc2COC(=O)Nc2c(C)cccc2C)cc1,0.0%,4.5%,27.0,2.82µM*,-15.3%,?
COc1ccc(-n2c(=O)c3c(c4cc(OC)ccc4n3C)n(Cc3ccc(F)cc3Cl)c2=O)cc1,6.9%,/,18.8,19.5%[46.1 µM],/,/
NS(=O)(=O)c1ccc(N=Nc2c(O)[nH]c3ccc(Cl)cc23)cc1,/,/,/,2.81µM*,/,/
CCOC(=O)c1c(C)[nH]c(C)c1S(=O)(=O)N1CCCC(C(=O)N2CCN(c3cccc(Cl)c3)CC2)C1 (centres undefined),-29.1%,/,-72.7*,?,/,/
CCOc1ccc(Br)cc1CNc1ccc2c(c1)OCCO2,-19.2%,-22.6%,-64.9*,-8.4%,?,11.2µM*
CC1CCN(c2ccc(-c3cccc(NS(=O)(=O)c4ccc(F)cc4F)c3)nn2)CC1,-6.9%,/,-99.8*,9.1%[46.1 µM],/,/
N/C(=N\OC(=O)c1ccc(Cl)cc1[N+](=O)[O-])c1ccccn1,-14.4%,-1.8%,-37.6,?,?,?
COC(=O)C1=C[C@@H](C(=O)OC)[C@@H]2C3=C(C(=O)[C@@]2(C)NC(=O)c2ccccc2)[C@H](C)[C@@H]2C(=O)N(Cc4ccccc4)C(=O)[C@@H]2[C@@H]3C1,/,-4.9%,/,/,/,/
CCc1ccc(-c2cc(C(=O)Nc3c(C)n(C)n(-c4ccccc4)c3=O)c3ccccc3n2)s1,-6.1%,-3.0%,16.1,?,?,?
Cc1cc(C)nc(N2CCN(C(=O)c3ccc(S(=O)(=O)N4CCCCCC4)cc3)CC2)n1,?,3.5%,-6.7,28.5%,2.4%[46.1 µM],11.2µM*
CC(C)(C)c1nn2cnnc2n(/N=C/c2cccc3ccccc23)c1=O,28.2µM*,-3.3%,-24.8,0.1%,15.2%,29.6%
Cc1cccc(NC(=O)c2cccc(S(=O)(=O)N(C)c3ccccc3)c2)n1,-16.8%,/,39.1,?,?,?
Cc1csc(C(C)N(C)C(=O)c2cc(NC(=O)C3CCC3)c3c(c2)nc(-c2ccncc2)n3C)n1 (centres undefined),15.4%,/,/,/,/,/
Cc1ccc(NCc2nnc(SCc3ccc(C#N)cc3)n2Cc2ccco2)c(C)c1,-12.8%,-0.2%,41.2,5.7%,?,-29.6%
CCOC(=O)c1[nH]c(C)c(C(=O)OCC)c1C,28.6%,0.4%,84.6,/,/,?
Cc1ccccc1NC(=O)c1ccc(N/N=C/c2ccccc2O)c([N+](=O)[O-])c1,4.1%,0.8%,-84.5*,3.8%,0.7%,-26.3%
SMILES,FMDV antiviral,Giardia FBPA inh,HCMV antiviral,Lassa entry inh,MARV entry inh,HCV inh
Cc1ccc(OCC(=O)N/N=C\c2c(C)n(C)c3ccccc23)c([N+](=O)[O-])c1,-0.3%,-3.6%,/,-18.1%,10.3µM*,15.8µM*
CCc1ccc(NCc2cc3ccc(OC)cc3n(CC(=O)Nc3ccc(C)c(Cl)c3)c2=O)cc1,-3.8%,/,23.9,-21.3%[46.1 µM],/,/
O=C(c1cccc(S(=O)(=O)N2CCCC2)c1)N1CCN(c2ccccc2)CC1,-5.9%,2.1%,-15.5,47.5%[14.3 µM],?,?
COc1cccc(C(=O)c2sc(NC(C)C)nc2N)c1,9.5%,-19.2%,-96.8*,8.8%,?,?
Cc1ccc(CC(=O)Nc2ccc(Cl)cn2)cc1,50.1%,4.1%,-39.8,/,/,-9.6%
CSc1ccc(C(=O)C2CCCN(S(=O)(=O)N(C)C)C2)cc1 (centres undefined),?,-0.4%,1.1,-2.8%,11.2%[46.1 µM],-20.6%
C#CCN(C[C@@H]1[C@@H](OC(=O)NCc2ccco2)[C@@H](OC(=O)NCc2ccco2)Cn2c(=O)ccc(=O)n21)S(=O)(=O)c1ccc(C)cc1,6.31µM*,/,-100.7*,/,/,/
COc1cccc(NC(=O)CSc2nc(=O)n(Cc3ccncc3)c3c2CCCC3)c1,-19.4%,/,-84.6*,-3.0%,0.6%,-3.2%
CC(CCC(=O)OC[C@H]1O[C@H](C#Cc2ccccc2)C=C[C@H]1Oc1ccc(C)cc1)=NOC[C@@H](O)COCc1ccco1,/,/,/,/,-9.6%[14.2 µM],/
O=C1[C@@H]2[C@H]3[C@H](O)[C@H](O)CC(=NOC[C@@H](O)COCc4ccco4)[C@H]3CC[C@H]2C(=O)N1C[C@@H]1CCCO1,/,/,/,/,3.6%[14.2 µM],/
CCCc1nc2ccccc2n1CC(O)COc1ccc(C(=O)OC)cc1 (centres undefined),28.2µM*,/,-26.6,-17.7%[46.1 µM],?,/
O=C(NNc1nc(=O)c2cccnc2s1)c1ccccc1O,46.0%,1.1%,14.5,?,11.1%[46.1 µM],3.16µM*
CCC(=O)[C@@H](C)[C@@H](O)[C@H](C)C[C@@H](C)C1OC(=O)C[C@@]2(O)CC=C(C)C(O2)C(C)=CCCC[C@H](O[C@H]2C[C@@H](OC(N)=O)[C@H](O)[C@@H](C)O2)C=C[C@H](C)C[C@H]1C (some centres undefined),17.8µM*,/,/,/,/,/
c1cnc(-c2noc(CN3CCN(C4CCCC4)CC3)n2)cn1,-8.6%,0.0%,-0.2,16.7%[46.1 µM],13.8%[46.1 µM],9.7%
CN(C)c1ccc(NC(=O)CN2CCC(O)(c3ccccc3)CC2)cc1,18.3%,-0.7%,-36.6,-21.4%,-5.5%[46.1 µM],-5.1%
CN(C)c1ncc2nc(-c3ccc(F)cc3)c(=O)n(C)c2n1,34.4%,5.4%,/,/,/,/
CN(CC(=O)Nc1ccc(F)cc1)C(=O)c1cccc(S(=O)(=O)N2CCN(c3ccc(F)cc3)CC2)c1,?,/,-63.3*,?,?,8.91µM*
O=C(/C=C/c1ccco1)N(Cc1ccc(Cl)cc1)C1CCS(=O)(=O)C1 (centres undefined),-3.1%,7.9%,-22.6,-1.9%[46.1 µM],-20.9%[46.1 µM],1.12µM*
O=c1c2ccccc2nc(/C=C/c2ccccc2)n1-c1ccc(O)cc1,?,-3.1%,-88.1*,?,?,?
CN(CC(=O)Nc1cccc(F)c1)C(=O)c1cccc(S(=O)(=O)N2CCN(c3ccccc3)CC2)c1,?,/,-76.7*,-3.0%,?,?
CC(CCN1CCCc2nc(C)c(C)cc21)=NO[C@H](C)c1cn([C@@H]2COC[C@@H]2O)nn1,/,/,/,?,7.3%[14.2 µM],/
CCc1cccc(NC(=O)Cn2c(=O)n(CCC(=O)NCc3ccccc3Cl)c(=O)c3sccc32)c1,8.1%,/,-37.4,-17.7%[46.1 µM],11.9%[46.1 µM],/
COc1ccc(C2C=C3CN(C(=O)OC(C)(C)C)S(=O)(=O)C3CC2OC(=O)c2cccc(C)c2)cc1 (centres undefined),/,0.7%,/,/,/,/
